This note sets out measurements from PubChem BioAssay (NCI).

About 79,000 compounds went through this panel and 15% of them were active in at least one assay; those are over-represented in the sample as a whole. A number with no mark means an inactive call. Calls of active or inactive are those of the source. No stated cut-off is given here; in the data, active means growth inhibition above about 70%; inactive means the rest.

A short description of experiment [1]: NCI Yeast Anticancer Drug Screen. Data for the rad50 strain (AID 155).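 Further: 0% = growth of vehicle-only cultures of the same strain.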 The conditions noted are these: S. cerevisiae rad50 strain growth inhibition, active compounds read high. An outline of the steps: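 DNA repair mutant yeast, compound exposure, growth read-out; inhibition is taken relative to vehicle.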
Experiment [2] can be described thus: NCI Yeast Anticancer Drug Screen. Data for the mec2-1 strain (AID 157). The conditions noted are these: S. cerevisiae mec2-1 strain, active compounds read high. An outline of the steps:
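Yeast mec2-1 mutant treated with compound. Readout: growth inhibition vs vehicle controls.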

Experiment [3] in a line: NCI Yeast Anticancer Drug Screen. Data for the sgs1 mgt1 strain (AID 161).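 Further: 0% = growth of cultures given vehicle only.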 The settings on record: S. cerevisiae sgs1 mgt1 strain, active compounds read high. An outline of the steps:
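Test agents were incubated with a DNA-repair-mutant yeast strain. Growth was then read and compared against vehicle-treated controls.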

Experiment [4] in a line: NCI Yeast Anticancer Drug Screen. Data for the cln2 rad14 strain (AID 165).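 Further: 0% = growth equal to vehicle treated cultures.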 The settings on record: S. cerevisiae cln2 rad14 strain, active compounds read high. An outline of the steps:
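cln2 rad14 yeast strain; compound exposure; growth inhibition read vs vehicle controls.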

Experiment [5] is described as follows: NCI Yeast Anticancer Drug Screen. Data for the bub3 strain (AID 167). The conditions noted are these: S. cerevisiae bub3 mutant strain, active compounds read high. An outline of the steps: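 In this screen, a yeast mutant lacking normal mitotic checkpoint function is challenged with compound. Relative growth versus vehicle gives the inhibition value.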
The nature of experiment [6]: NCI Yeast Anticancer Drug Screen. Data for the mlh1 rad18 strain (AID 175). The conditions noted are these: S. cerevisiae mlh1 rad18 strain growth inhibition, active compounds read high. An outline of the steps: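 Yeast w/ defined DNA-repair lesions; compound exposure; growth vs vehicle controls → % inhibition.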
Setting [7] is: at 5.0 µM (retest, dose inferred, filed as 0.5).
The mark [8] stands for this setting: at 50.0 µM (retest, dose inferred, filed as 5.0).

For `O=C1O/C(=C2\OC(=O)c3ccccc32)c2ccccc21`, the growth inhibition was 9% in experiment [1] (setting [7]); 22% in experiment [1] (setting [8]); -13.4% in experiment [1] (at 50.0 µM); 0% in experiment [2] (setting [7]); 0% in experiment [2] (setting [8]); 7.55% in experiment [2] (at 50.0 µM). Further, the growth inhibition in experiment [3] (setting [7]) was 4%; in experiment [3] (setting [8]), 1%; in experiment [3] (at 50.0 µM), -28.3%; in experiment [4] (setting [7]) it was 1%; in experiment [4] (setting [8]) it was 3%; in experiment [4] (at 50.0 µM) it was 47.8%. Also, the growth inhibition was 1% in experiment [5] (setting [7]); 2% in experiment [5] (setting [8]); 5.25% in experiment [5] (at 50.0 µM); 16% in experiment [6] (setting [7]); -1% in experiment [6] (setting [8]); -18.1% in experiment [6] (at 50.0 µM).

On to `CC(=O)Nc1ccccc1C(O)(c1ccccc1)c1ccccc1`, for which the growth inhibition in experiment [1] (setting [7]) is -2%; in experiment [1] (setting [8]), 0%; in experiment [1] (at 50.0 µM), 14.4%; in experiment [2] (setting [7]), -5%; in experiment [2] (setting [8]), -2%; in experiment [2] (at 50.0 µM), 35.2%. The growth inhibition is -5% in experiment [3] (setting [7]); 1% in experiment [3] (setting [8]); 16.4% in experiment [3] (at 50.0 µM); 2% in experiment [4] (setting [7]); -2% in experiment [4] (setting [8]); 9.45% in experiment [4] (at 50.0 µM). Also, the growth inhibition is -2% in experiment [5] (setting [7]); 2% in experiment [5] (setting [8]); 14.7% in experiment [5] (at 50.0 µM); -5% in experiment [6] (setting [7]); 1% in experiment [6] (setting [8]); -31.2% in experiment [6] (at 50.0 µM).

In the case of `O=C(NNc1ccccc1)C(O)C(=O)C(O)C(O)C(O)CO` (stereo not drawn), the growth inhibition was 1% in experiment [1] (setting [7]); 27% in experiment [1] (setting [8]); 9.45% in experiment [1] (at 50.0 µM); -1% in experiment [2] (setting [7]); 8% in experiment [2] (setting [8]); 21.9% in experiment [2] (at 50.0 µM). The growth inhibition in experiment [3] (setting [7]) is 9%; in experiment [3] (setting [8]), 6%; in experiment [3] (at 50.0 µM), 61.8%; in experiment [4] (setting [7]), -2%; in experiment [4] (setting [8]), 14%; in experiment [4] (at 50.0 µM) it was -14.1%. Further, the growth inhibition in experiment [5] (setting [7]) is 8%; in experiment [5] (setting [8]), 34%; in experiment [5] (at 50.0 µM), 80% (active); in experiment [6] (setting [7]), 5%; in experiment [6] (setting [8]), 28%; in experiment [6] (at 50.0 µM), 75.2% (active).

On to `CC(=O)c1c2c(cc3c1CC1(C3)Cc3cc4c(c(C(=O)O)c3C1)CCC4)CCC2` (stereo not drawn), for which the growth inhibition in experiment [1] (setting [7]) was 53%; in experiment [1] (setting [8]), 94% (active); in experiment [1] (at 50.0 µM) it was 84% (active); in experiment [2] (setting [7]), 56%; in experiment [2] (setting [8]), 96% (active); in experiment [2] (at 50.0 µM), 79.8% (active). For the same compound, the growth inhibition in experiment [3] (setting [7]) is 65%; in experiment [3] (setting [8]), 97% (active); in experiment [3] (at 50.0 µM), 89.6% (active); in experiment [4] (setting [7]) it was 70% (active); in experiment [4] (setting [8]) it was 95% (active); in experiment [4] (at 50.0 µM), 84.2% (active). Further, the growth inhibition in experiment [5] (setting [7]) was 63%; in experiment [5] (setting [8]) it was 95% (active); in experiment [5] (at 50.0 µM), 83.5% (active); in experiment [6] (setting [7]), 73% (active); in experiment [6] (setting [8]) it was 96% (active); in experiment [6] (at 50.0 µM) it was 83.4% (active).

As to `C[CH2][Sn]([CH2]C)([O]C(=O)c1ccccc1OC)[O][Sn]([CH2]C)([CH2]C)[O]C(=O)c1ccccc1OC`, the growth inhibition was 36% in experiment [1] (setting [7]); 78% (active) in experiment [1] (setting [8]); 51.6% in experiment [1] (at 50.0 µM); 35% in experiment [2] (setting [7]); 87% (active) in experiment [2] (setting [8]); 41% in experiment [2] (at 50.0 µM). Also, the growth inhibition in experiment [3] (setting [7]) was 33%; in experiment [3] (setting [8]), 83% (active); in experiment [3] (at 50.0 µM), 42.2%; in experiment [4] (setting [7]), 20%; in experiment [4] (setting [8]) it was 62%; in experiment [4] (at 50.0 µM) it was 20.8%. The growth inhibition is 35% in experiment [5] (setting [7]); 94% (active) in experiment [5] (setting [8]); 32.1% in experiment [5] (at 50.0 µM); 38% in experiment [6] (setting [7]); 84% (active) in experiment [6] (setting [8]); 72.8% (active) in experiment [6] (at 50.0 µM).

With `CC(C)OP(=O)(OC(C)C)/C(I)=N/Nc1ccc([N+](=O)[O-])cc1`, the growth inhibition is -7% in experiment [1] (setting [7]); -1% in experiment [1] (setting [8]); 68.7% in experiment [1] (at 50.0 µM); -6% in experiment [2] (setting [7]); 8% in experiment [2] (setting [8]); 13.9% in experiment [2] (at 50.0 µM). In addition, the growth inhibition in experiment [3] (setting [7]) is 6%; in experiment [3] (setting [8]), 37%; in experiment [3] (at 50.0 µM) it was 38.4%; in experiment [4] (setting [7]), -14%; in experiment [4] (setting [8]), 14%; in experiment [4] (at 50.0 µM), 13.1%. For the same compound, the growth inhibition was 1% in experiment [5] (setting [7]); -1% in experiment [5] (setting [8]); 61.7% in experiment [5] (at 50.0 µM); 9% in experiment [6] (setting [7]); 4% in experiment [6] (setting [8]); 70% in experiment [6] (at 50.0 µM).
